Sampled rows, rich in hits. Any-hit rate of the full collection: about 10%.
GLA spleen mod: qHTS Assay for Inhibitors and Activators of Human alpha-Galactosidase From Spleen Homogenate | Potency, µM (highest dose often 80 µM), inactives show at the highest dose activity change, negative = inhibition, most hits filed as inhibitors | 0.008% of 240,000 active | human spleen homogenate, 4MU-alpha-Gal fluorescence, 40 min | Alpha-galactosidase A (Homo sapiens), P06280;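 further: potency means the concentration at half of the fitted maximal effect; 0% = enzyme with vehicle and -100% = no enzyme basal signal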
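Human spleen homogenate (1 ug) was the enzyme source, with 4-methylumbelliferyl-alpha-D-galactopyranoside (1 mM final) in pH 5.0 citrate buffer with 0.01% Tween-20. Compounds were titrated; after 40 min at 37C, NaOH/glycine stop, 4-MU fluorescence read; AC50 from Hill fits.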
GLA inh pH 4.5: qHTS Assay for Inhibitors of Human alpha-Galactosidase at pH 4.5. activity change, negative = inhibition, % at 105 µM. purified enzyme, 4-MU-alpha-Gal fluorescence, pH 4.5. 230,000 tested, under 10 active;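 further: 0% = full activity with enzyme and -100% = basal without enzyme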
12-hLO inh: qHTS Assay for Inhibitors of 12-hLO (12-human lipoxygenase); purified 12-hLO, xylenol orange hydroperoxide absorbance; Potency, µM (doses to about 57.1 µM), for inactives: top-dose activity change, negative = inhibition, actives largely listed as inhibitors; 0.12% of 150,000 active; AID 1452, 2008; further: potency means the concentration at half of the fitted maximal effect; nearly all actives have a fitted effect of over 55% in size
Target sequence (P18054 whole entry, looked up): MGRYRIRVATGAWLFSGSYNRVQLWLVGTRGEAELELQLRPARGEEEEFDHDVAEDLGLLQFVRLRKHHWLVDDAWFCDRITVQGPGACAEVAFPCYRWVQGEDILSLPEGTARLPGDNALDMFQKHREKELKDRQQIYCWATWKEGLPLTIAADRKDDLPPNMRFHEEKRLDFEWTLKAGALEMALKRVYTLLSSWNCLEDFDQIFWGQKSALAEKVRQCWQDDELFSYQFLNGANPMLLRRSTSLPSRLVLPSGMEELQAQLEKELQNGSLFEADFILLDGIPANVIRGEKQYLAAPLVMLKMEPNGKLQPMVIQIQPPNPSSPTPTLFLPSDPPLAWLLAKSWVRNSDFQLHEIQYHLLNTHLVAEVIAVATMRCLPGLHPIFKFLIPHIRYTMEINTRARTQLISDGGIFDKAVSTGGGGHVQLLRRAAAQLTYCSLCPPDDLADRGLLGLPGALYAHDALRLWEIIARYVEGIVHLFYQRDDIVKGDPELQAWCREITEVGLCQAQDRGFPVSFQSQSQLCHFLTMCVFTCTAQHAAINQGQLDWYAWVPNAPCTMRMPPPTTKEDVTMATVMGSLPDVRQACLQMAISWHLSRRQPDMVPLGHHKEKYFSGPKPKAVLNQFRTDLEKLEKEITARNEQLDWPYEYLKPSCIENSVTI
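150 nM 12hLO, 25 mM Hepes pH 7.0 + 0.01% Triton X-100; cpd preinc 15 min RT; 40 uM arachidonic acid, 30 min RT; Fe-XO 30 min; A573/A405 ratio as read-out.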
HPGD inh: qHTS Assay for Inhibitors of HPGD (15-Hydroxyprostaglandin Dehydrogenase). 15-hydroxyprostaglandin dehydrogenase [NAD(+)] (Homo sapiens), P15428. purified HPGD, NADH fluorescence kinetic, PGE2 substrate. Potency, µM, without a hit: at the top dose activity change, negative = inhibition, most hits filed as inhibitors. 4.3% of 150,000 active. AID 894, 2007; active means well fitted inhibition curve with a large enough effect, not every such curve was filed as active; inconclusive means small, poorly fitted or top-dose-only effect, or another doubt; inactive means no such curve, though single readings can be large or run the other way; further: potency means the concentration at half of the fitted maximal effect
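20 nM HPGD preincubated 15 min at room temperature with compound in 50 mM Tris-HCl pH 8, 0.01% Tween 20. Started with 1 mM NAD+ and 30 uM prostaglandin E2; NADH fluorescence (360/450 nm) read 5 times over 30-s intervals, last minus first.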
ALDH1A1 block: qHTS Assay for Inhibitors of Aldehyde Dehydrogenase 1 (ALDH1A1) | Aldehyde dehydrogenase 1A1 (Homo sapiens), P00352 | 7.3% of 220,000 active | Potency, µM (series often up to 75.3 µM), for inactives: at the highest dose activity, negative = inhibition, hits mostly inhibitors | Purified ALDH1A1, NADH fluorescence, propionaldehyde substrate; active means well fitted inhibition curve with a large enough effect, not every such curve was filed as active; inconclusive means small, poorly fitted or top-dose-only effect, or another doubt; inactive means no such curve, though single readings can be large or run the other way;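 further: potency means the concentration at half of the fitted maximal effect; plate controls were no enzyme wells and a reference inhibitor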
PNC assembly inh: High Content Assay for Compounds that inhibit the Assembly of the Perinucleolar Compartment; PC3M PTB-GFP, PNC prevalence imaging, 16 h; active compounds read low; activity change (PNC), negative = inhibition, % at 10 µM; 3.1% of 140,000 active;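 active means readout at or below -70, meaning at least 70% loss of cells showing the perinucleolar compartment, a nuclear body marking cancer cells; inconclusive means readout between -30 and a set limit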;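 further: plate controls were DMSO wells for no effect and camptothecin positive control wells for full effect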
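Read-out is percentage of cells bearing a perinucleolar compartment, from automated 20x imaging of fixed, Hoechst-stained PC3M PTB-GFP cells. Cells were seeded 4 h, then exposed 16 h to compound (23 nl of library stock) in duplicate plates.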
Numbers without * were called inactive; ? = inconclusive; . = not tested or not shown; [ ] = another dose, or the depositor's remark. Unless noted, the call rests on the fitted dose curve; in most records, active means well fitted curve in the direction sought with a large enough effect; inconclusive means small, poorly fitted or top-dose-only effect, or another doubt; inactive means no such curve, though single readings can be large; an effect the other way counts as inactive or inconclusive. Unless noted, on the % scale 0 is the no-effect control and ±100 the full control effect.

SMILES	GLA spleen mod	GLA inh pH 4.5	12-hLO inh	HPGD inh	ALDH1A1 block	PNC assembly inh
COc1ccc(/C=N/NC(=O)COc2ccccc2-c2ccccc2)cc1	2.8%	-8.3	0.9%	-23.2%	-6.7%	-114.6*
Cc1ccc(C(=O)OCC2OC3OC(C)(C)OC3C2O)cc1 (configuration not stated)	-0.3%	-6.3	2.8%	3.98µM*	-0.2%	-29.6
O=C(NCc1ccncc1)c1ccc(Br)o1	7.4%	-1.8	-4.4%	-10.6%	3.55µM*	5.2
CCOC(=O)Cc1csc(NC(=O)CSc2nnc3ccccn23)n1	-4.0%	3.5	.	.	2.6%	.
O=C(O)CC1(CC(=O)NCc2cc(F)cc3c2OCOC3)CCCCC1	7.7%	-10.6	.	.	10µM*	.
Nc1c(C(=O)NCCC2=CCCCC2)sc2ccc(S(=O)(=O)N3CCCCC3)cc12	4.3%	-2.6	-5.6%	?	?	26.5
CCCCCC(=O)NC(=S)NNC(=O)CC	1.6%	4.6	-5.1%	-8.3%	?	-8.6
COc1ccc(S(=O)(=O)N(C)C)cc1NC(=O)COC(=O)CC1CCCC1	4.4%	-4.4	.	.	?	.
COC(=O)c1ccc(NC(=O)CSc2nnnn2C2CCCCC2)cc1	-2.3%	6.9	10.6%	-20.4%	-2.0%	209.9
Cc1ccc(NNC(=O)C(=O)N2CCCCC2)cc1	-10.2%	0.5	1.1%	-2.2%	-2.7%	-89.9*
S=C(NC1CCCCC1)N1CCOCC1	9.9%	-8.8	.	.	.	.
COc1ccc(CNC(=O)c2cccc(N(C)C)c2)cc1	6.2%	-1.0	2.5%	-8.3%	?	-83.2*
O=c1c(-c2cccs2)nc2cnc(Oc3cccc(Cl)c3)nc2n1C[C@H]1CCCO1	?	.	-7.6%	?	?	.
Cc1ccsc1C(=O)OCC(=O)NCc1ccc2c(c1)OCO2	6.9%	-5.3	-2.9%	12.6µM*	-2.7%	3.6
Cc1nnc(NC(=O)C2CCN(c3nnnn3-c3ccccc3)CC2)s1	0.3%	-0.8	-4.8%	-5.6%	20µM*	-8.9
CCCCNc1nc(C)nc2c1nc(-c1ccccc1)n2CC(C)(C)CN(C)C	0.1%	-26.1	-2.3%	?	?	.
CCOC(=O)c1sc(NC(=O)CCN2C(=O)c3ccccc3C2=O)c(C(=O)OCC)c1C	1.4%	12.1	-4.3%	-5.4%	?	41.2
O=C(NS(=O)(=O)c1ccccc1)c1ccccc1F	1.9%	3.4	1.8%	?	3.9%	-122.4*
CC(C)(C)c1nnc2sc(SC/C(O)=C(\C#N)c3nc4ccccc4[nH]3)nn2c1=O	5.1%	0.1	-5.3%	20µM*	?	-95.4*
O=C(C1=C[C@@H](C2CC2)C[C@@H](OCCCCO)O1)N1CCOCC1	0.7%	-1.6	.	.	31.6µM*	.
CC1CCN(C2CC(=O)N(c3ccccc3)C2=O)CC1 (configuration not stated)	5.0%	-14.6	.	.	28.2µM*	.
CC(C)c1nnc(NC(=O)CSc2nc3ccccc3s2)s1	-6.9%	-13.8	-4.1%	-21.9%	?	20.8
O=C(O)CC(NC(=O)C(c1ccccc1)c1ccccc1)c1ccc(F)cc1 (configuration not stated)	1.2%	-4.1[21.1 µM]	.	.	7.2%	.
Cc1ccc(C(=O)CSc2nc(C(C)C)nc3ccccc23)cc1	2.5%	-4.8	.	.	28.2µM*	.
COc1ccc2c(c1)CC(C1(O)C(=O)Nc3ccccc31)C2=O (configuration not stated)	13.7%	4.0	-1.8%	-0.9%	31.6µM*	10.5
SMILES	GLA spleen mod	GLA inh pH 4.5	12-hLO inh	HPGD inh	ALDH1A1 block	PNC assembly inh
O=C1NC(=O)C(Cc2ccc(OCCN3COc4ccccc4C3=O)cc2)S1 (configuration not stated)	3.6%	.	.	.	.	.
COc1ccc(/C=N/NC(C)(C)C)c(OC)c1	0.2%	5.9	.	.	20µM*	.
CC(C)(c1cc(Br)c(O)c(Br)c1)c1cc(Br)c(O)c(Br)c1	4.3%	.	-22.5%	?	0.1%	.
CCC(=O)O	2.4%	-3.1	3.2%[0.00818 µM]	-11.9%	2.0%	.
CCn1c(/C=C/N(C(C)=O)c2ccccc2)[n+](CCCS(=O)(=O)[O-])c2cc(Cl)c(Cl)cc21	5.9%	-0.4	.	.	5.3%	.
Cc1ccccc1C(=O)NNC(=O)C(=O)N1CCCCC1	4.1%	-2.7	0.8%	1.8%	6.0%	3.0
O=C(NCc1ccc(F)cc1)c1cnn2ccccc12	-6.8%	3.4	-2.1%	3.1%	?	-84.4*
COc1cccc(CN2CCN(Cc3nc(C(C)C)cs3)CC2CCO)c1 (configuration not stated)	4.4%	6.0	.	.	11.2%	.
O=C(Nc1nnc(-c2ccccc2F)s1)C1CCCO1 (configuration not stated)	5.7%	0.7	-2.6%	-20.1%	20µM*	52.0
COCCn1c(=O)c(-c2cn(C)c3ccccc23)nc2cnc(OCc3ccccc3)nc21	7.1%	.	.	.	?	.
c1ccc(-c2cc3c(N4CCCC4)ncnc3s2)cc1	0.2%	15.5	.	.	?	.
O=C(c1ccco1)N1CCN(C2CCCC2)CC1	-2.1%	0.4	-0.5%	-13.6%	-6.5%	-101.2*
Cc1ccc2[nH]c(=O)c(CN(Cc3ccc4c(c3)OCO4)Cc3nnnn3Cc3ccco3)cc2c1	-1.5%	-0.9	-16.3%	-6.2%	25.1µM*	-8.9
CCOC(=O)CSc1nc(N)c2c3c(sc2n1)CCCC3	1.8%	-5.7	5.8%	-18.9%	9.2%	-2.5
COCCNC(=S)N/N=C(\C)c1cccc([N+](=O)[O-])c1	7.8%	7.9	-3.8%	-11.4%	6.1%	?
COc1ccc(C[C@@H]2C(=O)N[C@H](C)C(=O)N(C)[C@@H]3Cc4ccc(cc4)Oc4cc(ccc4O)C[C@H](C(=O)N[C@@H](C)C(=O)N[C@H](C)C(=O)N2C)N(C)C3=O)cc1	.	.	-5.0%[11.4 µM]	-5.6%	-0.2%[13.5 µM]	.
O=C(/C=C/c1ccc(Cl)cc1)NC(=S)Nc1ccc(NC(=O)c2ccco2)cc1	4.6%	4.1	-2.6%	-11.8%	14.9%	-112.5*
O=C(c1ccccc1)c1c[nH]c(C(=O)NCc2cccnc2)c1	1.6%	7.8	-1.1%	?	-1.1%	8.4
S=C(c1ccc(-c2cccc(Cl)c2)o1)N1CCOCC1	-0.4%	-2.3	-22.7%	22.4µM*	11.2µM*	22.3
